Records with an inconclusive call do not appear. Active and inactive are the calls of the source. The calls were made as follows: active = hit-call score of the fitted dose curve at least 0.9, where 1 is the maximum; inconclusive = response in the unintended direction; inactive = score below 0.9.
System: not listed separately
Assay: TOX21_p53_BLA_p2_viability: Viability Assessment in the Tox21 HCT-116 p53 Agonism Beta-lactamase Assay, Phase 2 (AID 2283591);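 also: compound exposure lasted 16 h at 37 °C; actives lower the ATP signal meaning cytotoxicity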
In short: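 HCT-116 p53-bla cells (4000/well) rested 5 h at 37C, then received compounds in DMSO (217-fold dilution) for 16 h at 37C, 5% CO2. After the CCF4 read, CellTiter-Glo was added; ATP luminescence was read after 30 min at room temperature.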

Structure (SMILES)	outcome
CCC(N)(CO)CO	inactive
CCOC(=O)[C@H](CCc1ccccc1)N[C@H]1CS[C@H](c2cccs2)CN(CC(=O)O)C1=O	inactive
COC(=O)CC#N	inactive
Cc1nc2n(c(=O)c1CCN1CCC(c3noc4cc(F)ccc34)CC1)CCCC2	inactive
C=CC1=C(C(=O)O)N2C(=O)[C@@H](NC(=O)C(=NOCC(=O)O)c3csc(N)n3)[C@H]2SC1	inactive
COc1ccc(C2C(=O)c3ccccc3C2=O)cc1	inactive
C=CCCC=C	inactive
Cc1cc(O)cc2c1O[C@](C)(CCC[C@H](C)CCC[C@H](C)CCCC(C)C)CC2	inactive
C[C@]12CC[C@@H]3c4ccc(OS(=O)(=O)O)cc4CC[C@H]3[C@@H]1CCC2=O	inactive
CC(=O)Nc1ccc(N)cc1	inactive
O=C1c2ccccc2C(=O)C1c1ccc(Br)cc1	inactive
C[N+](C)(C)CC(O)CC(=O)[O-] (stereo not given)	inactive
CCCCCCCCCCCCCCCCCCOP(=O)([O-])OC1CC[N+](C)(C)CC1	inactive
CN1C(=O)CC(C)(c2ccccc2)C1=O (stereo not given)	inactive
Nc1ccc2cc(S(=O)(=O)O)cc(O)c2c1	inactive
CC(=O)OCC(=O)[C@@]12OC3(CCCC3)O[C@@H]1C[C@H]1[C@@H]3CCC4=CC(=O)C=C[C@]4(C)[C@@]3(F)[C@@H](O)C[C@@]12C	inactive
O=C(O)[C@H](O)[C@@H](O)[C@H](O[C@@H]1O[C@H](CO)[C@H](O)[C@H](O)[C@H]1O)[C@H](O)CO	inactive
CCOc1ccc(O)cc1	inactive
CC(=O)OCC(=O)[C@@]1(O)[C@H](OC(C)=O)C[C@H]2[C@@H]3CCC4=CC(=O)C=C[C@]4(C)[C@@]3(F)[C@@H](O)C[C@@]21C	inactive
N=C(N)c1ccc2cc(OC(=O)c3ccc(N=C(N)N)cc3)ccc2c1	inactive
O=Cc1ccc(Cl)c(Cl)c1	inactive

Target: Cellular tumor antigen p53 (Homo sapiens) (UniProt P04637)
Sequence (P04637 whole entry, looked up): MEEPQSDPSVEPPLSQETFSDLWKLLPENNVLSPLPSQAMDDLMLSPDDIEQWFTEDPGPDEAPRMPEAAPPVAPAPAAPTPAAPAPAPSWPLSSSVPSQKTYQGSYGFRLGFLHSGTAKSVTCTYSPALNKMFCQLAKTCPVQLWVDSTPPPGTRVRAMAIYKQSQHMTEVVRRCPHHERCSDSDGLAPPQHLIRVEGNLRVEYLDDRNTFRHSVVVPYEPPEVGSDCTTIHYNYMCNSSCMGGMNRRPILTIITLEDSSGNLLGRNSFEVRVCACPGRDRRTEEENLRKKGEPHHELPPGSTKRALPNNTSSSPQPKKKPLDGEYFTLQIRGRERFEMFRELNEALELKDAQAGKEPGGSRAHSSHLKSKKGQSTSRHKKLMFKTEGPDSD
Assay: TOX21_p53_BLA_p2_ratio: Tox21 HCT-116 p53 Agonism Beta-lactamase Assay, Ratio, Phase 2 (AID 2283592)
In short: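 HCT116 p53-bla; 4000 cells/well; 5 h pre-incubation; cpd in DMSO, 217-fold dilution; 16 h 37C/5% CO2; CCF4-AM 2 h RT; Ex 405, Em 460/530 ratio; DMSO = baseline; positive fitting direction.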

Structure (SMILES)	outcome
CCOC(=O)c1ncn2c1CN(C)C(=O)c1cc(F)ccc1-2	inactive
CC1(C)CCC(NC(=O)[C@@H](N)CCC(=O)O)CC1	inactive
c1ccc2cc3c4ccccc4c4ccccc4c3cc2c1	inactive
OCC(CO)N[C@H]1C[C@](O)(CO)[C@@H](O)[C@H](O)[C@H]1O	inactive
CN(C)CCCNCCC#N	inactive
CCCCCCCCCCCCOC(=O)c1ccc(O)cc1	inactive
NC(=O)c1ccccc1N	inactive
O=C1c2ccccc2S(=O)(=O)N1CCCCN1CCN(c2ncccn2)CC1	inactive
C/C(=N\O)c1ccc(OCC(=O)N2CCCCC2)cc1	inactive
COc1ccccc1N1CCN(CCCCNC(=O)c2ccc(-c3ccc(C(C)=O)cc3)cc2)CC1	inactive
CCC(=O)O[C@]1(C(=O)CCl)[C@@H](C)C[C@H]2[C@@H]3CCC4=CC(=O)C=C[C@]4(C)[C@@]3(F)[C@@H](O)C[C@@]21C	inactive
CC(CNC(=O)c1cccnc1)NC(=O)c1cccnc1 (stereo not given)	inactive
COc1cc(-c2ccc(=O)[nH]n2)ccc1OC(F)F	inactive
O=C(OC(=O)c1ccccc1)c1ccccc1	inactive
C1C[C@@H]2[C@H]3CC[C@H](C3)[C@@H]2C1	inactive
Cl[Si](Cl)(c1ccccc1)c1ccccc1	inactive
O=C(OC1C[C@H]2CC[C@@H](C1)[N+]21CCCC1)C(O)(c1ccccc1)c1ccccc1 (stereo not given in full)	inactive
C[C@@H]1C[C@H]2[C@@H]3CCC4=CC(=O)C=C[C@]4(C)[C@@]3(F)[C@@H](O)C[C@]2(C)[C@@]1(O)C(=O)COC(=O)c1cccc(S(=O)(=O)O)c1	inactive
CCC(N)(CO)CO	inactive
CCOC(=O)[C@H](CCc1ccccc1)N[C@H]1CS[C@H](c2cccs2)CN(CC(=O)O)C1=O	inactive

Structure (SMILES)	outcome
COC(=O)CC#N	inactive
Cc1nc2n(c(=O)c1CCN1CCC(c3noc4cc(F)ccc34)CC1)CCCC2	inactive
C=CC1=C(C(=O)O)N2C(=O)[C@@H](NC(=O)C(=NOCC(=O)O)c3csc(N)n3)[C@H]2SC1	inactive
COc1ccc(C2C(=O)c3ccccc3C2=O)cc1	inactive
C=CCCC=C	inactive
Cc1cc(O)cc2c1O[C@](C)(CCC[C@H](C)CCC[C@H](C)CCCC(C)C)CC2	inactive
C[C@]12CC[C@@H]3c4ccc(OS(=O)(=O)O)cc4CC[C@H]3[C@@H]1CCC2=O	inactive
CC(=O)Nc1ccc(N)cc1	inactive
O=C1c2ccccc2C(=O)C1c1ccc(Br)cc1	inactive
C[N+](C)(C)CC(O)CC(=O)[O-] (stereo not given)	inactive
CCCCCCCCCCCCCCCCCCOP(=O)([O-])OC1CC[N+](C)(C)CC1	inactive
CN1C(=O)CC(C)(c2ccccc2)C1=O (stereo not given)	inactive
Nc1ccc2cc(S(=O)(=O)O)cc(O)c2c1	inactive
CC(=O)OCC(=O)[C@@]12OC3(CCCC3)O[C@@H]1C[C@H]1[C@@H]3CCC4=CC(=O)C=C[C@]4(C)[C@@]3(F)[C@@H](O)C[C@@]12C	inactive
O=C(O)[C@H](O)[C@@H](O)[C@H](O[C@@H]1O[C@H](CO)[C@H](O)[C@H](O)[C@H]1O)[C@H](O)CO	inactive
CCOc1ccc(O)cc1	inactive
CC(=O)OCC(=O)[C@@]1(O)[C@H](OC(C)=O)C[C@H]2[C@@H]3CCC4=CC(=O)C=C[C@]4(C)[C@@]3(F)[C@@H](O)C[C@@]21C	inactive
N=C(N)c1ccc2cc(OC(=O)c3ccc(N=C(N)N)cc3)ccc2c1	inactive
O=Cc1ccc(Cl)c(Cl)c1	inactive

Source: PubChem BioAssay (EPA / NIEHS)
